By inhibition is commonly meant the change of the read-out against control, counted positive when it falls.

“And” between values parts separate entries of the source, which are not always exact repeats. Equal entries are not always repeated.

Chain of Phosphorylase b kinase gamma catalytic chain, skeletal muscle/heart isoform (Homo sapiens) (Q16816 whole entry, looked up, canonical isoform): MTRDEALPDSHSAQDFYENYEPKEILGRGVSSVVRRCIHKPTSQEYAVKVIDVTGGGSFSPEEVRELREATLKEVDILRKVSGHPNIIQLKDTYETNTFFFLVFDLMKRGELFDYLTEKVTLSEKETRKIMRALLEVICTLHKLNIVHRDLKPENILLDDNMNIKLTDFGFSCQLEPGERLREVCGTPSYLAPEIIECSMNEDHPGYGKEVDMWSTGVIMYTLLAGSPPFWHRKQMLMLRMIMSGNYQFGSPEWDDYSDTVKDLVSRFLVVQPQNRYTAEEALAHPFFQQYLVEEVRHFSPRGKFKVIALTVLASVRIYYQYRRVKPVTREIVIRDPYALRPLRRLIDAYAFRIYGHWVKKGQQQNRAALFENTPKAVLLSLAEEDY

One experiment has as its target Phosphorylase b kinase gamma catalytic chain, skeletal muscle/heart isoform (Homo sapiens) (UniProt Q16816). Conditions: at 0.1 µM.
Take `O=C(Nc1n[nH]c2nnc(-c3cccnc3)cc12)C1CC1`: the inhibition is 0.1%.
Turning to `COC(=O)Nc1nc2ccc(Oc3ccc(NC(=O)Nc4cc(C(F)(F)F)ccc4F)cc3)cc2s1`, the inhibition is -9.77%.
In the case of `NC(=O)c1ccc2c(-c3ccnc(NCCCO)n3)c(-c3ccc(F)cc3)nn2c1`, the inhibition was 6.92%.
On the same count and under the same terms, as for `NS(=O)(=O)c1ccc(N/N=C2\C(=O)Nc3ccc(C(=O)NCc4ccncc4)cc32)cc1`, the figure is 5.19%; as for `CNC(=O)c1ncccc1Nc1nc(Nc2cc3c(cc2OC)CCCN3C(=O)CN(C)C)nc2[nH]ccc12`, 5.77%; as for `COc1ccccc1-c1cc(/C=C2\C(=O)Nc3ncc(Br)cc32)cc(Br)c1O`, 3.58%.
As to `CN(C)CCNC(=O)Nc1ccc(N(C)c2ccnc(Nc3ccc(CS(C)(=O)=O)cc3)n2)cc1`, the inhibition is 2.14%.
As for `CS(=O)(=O)CCNCc1ccc(-c2ccc3ncnc(Nc4ccc(OCc5ccccc5)cc4)c3c2)o1`, the inhibition is 4.83%.
As to `COC(=O)Nc1nc2cc(Oc3ccc(NC(=O)Nc4ccccc4)cc3)ccc2[nH]1`, the inhibition came to 4.15%.
Take `O=C(O[C@H]1CN[C@H](C#Cc2cc3ncnc(Nc4ccc(OCc5cccc(F)c5)c(Cl)c4)c3s2)C1)N1CCOCC1`: the inhibition stood at 6.72%.
As for `CCCNc1cccc(-n2ncc3c(N/N=C/c4ccncc4)ncnc32)c1`, the inhibition amounted to 2.76%.
For `CC1=C(C(=O)Nc2ccc3[nH]nc(C)c3c2)C(c2ccc(C(F)(F)F)cc2)CC(=O)N1` (stereo unspecified), the inhibition worked out at 4.32%.
Regarding `CN1CCC(C(=O)Nc2n[nH]c3nc(-c4ccc(O)cc4)c(Br)cc23)CC1`, the inhibition was 7.58% and -0.16%.
On to `Cc1cc(O)cc(C)c1/C=C/c1cncc(C(=O)OC(C)(C)C)c1`, for which the inhibition came to 3.95%.
Regarding `CN1CCN(Cc2ccc(-c3cc4ncnc(Nc5ccc(OCc6cccc(F)c6)c(Cl)c5)c4s3)o2)CC1`, the inhibition worked out at 4.48%.

Another experiment has the same target. The settings on record: at 1 µM.
As to `FC(F)(F)CNc1nccc(-c2cnn3ncccc23)n1`, the inhibition worked out at 6.43%.
On the same count and under the same terms, then `CCOc1ccc2c(-c3ccnc(Nc4cc(OC)cc(C(F)(F)F)c4)n3)cnn2n1`, with 0.94%; and `CCS(=O)(=O)c1ccc(OC)c(Nc2ncc(-c3cccc(C(C)=O)c3)o2)c1`, with 10.4%.
Consider `CS(=O)(=O)CCNCc1ccoc1-c1ccc2ncnc(Nc3ccc(OCc4ccccc4)cc3)c2c1`, for which the inhibition worked out at 3.12%.
On the same count and under the same terms, as for `NS(=O)(=O)c1cccc(N/C=C2\C(=O)Nc3ccccc32)c1`, the figure is 33.3%; as for `CCn1c(-c2nonc2N)nc2cncc(C(=O)NCCNC)c21`, 7.35%; as for `CS(=O)(=O)CCNCc1ccc(-c2ccc3ncnc(Nc4ccc(OCc5cccc(C(F)(F)F)c5)cc4)c3c2)o1`, 4.94%.
Turning to `COc1cc(N2CCN(C(C)C)CC2)ccc1Nc1nc(Nc2cccc(F)c2C(=O)O)c2cc[nH]c2n1`, the inhibition amounted to 39.8%.
Consider `O=C(O[C@H]1CN[C@H](C#Cc2cc3ncnc(Nc4ccc5c(cnn5Cc5ccccc5)c4)c3s2)C1)N1CCOCC1`, for which the inhibition worked out at 6.5%.
Take `CS(=O)(=O)Nc1ccc(-c2cc(-c3ccccc3)cc(C(N)=O)c2N)cc1`: the inhibition came out at 4.26%.
As to `CCS(=O)(=O)c1ccc(OC)c(Nc2ncc(-c3cccc(F)c3)o2)c1`, the inhibition was determined as 24.7%.
Take `O=C1Nc2ccccc2/C1=C1\CCc2cc(O)ccc21`: the inhibition was found to be 40.6%.
Consider `Cc1ccc(-c2cc3c(NC(=O)C4CC4)ncnc3o2)cc1`, for which the inhibition was 9.89%.
Same read-out and setting: as for `CS(=O)(=O)Nc1ccc(-c2ccc3c(NC(=O)C4CC4)n[nH]c3c2)cc1`, the figure is 5.46%; as for `Cn1c(-c2nonc2N)nc2cnccc21`, 0.15%; as for `COc1cccc(-n2ncc3c(N/N=C/c4ccc(C(=O)NCCN(C)C)cc4)ncnc32)c1`, 30.5%.
Same read-out and setting: then `O=C(Nc1n[nH]c2nnc(-c3cccnc3)cc12)C1CC1`, with -0.03%.
Consider `COC(=O)Nc1nc2ccc(Oc3ccc(NC(=O)Nc4cc(C(F)(F)F)ccc4F)cc3)cc2s1`, for which the inhibition worked out at 1.81%.
With `NC(=O)c1ccc2c(-c3ccnc(NCCCO)n3)c(-c3ccc(F)cc3)nn2c1`, the inhibition turned out to be 7.38%.
On the same count and under the same terms, then `NS(=O)(=O)c1ccc(N/N=C2\C(=O)Nc3ccc(C(=O)NCc4ccncc4)cc32)cc1`, with 28.9%; and `CNC(=O)c1ncccc1Nc1nc(Nc2cc3c(cc2OC)CCCN3C(=O)CN(C)C)nc2[nH]ccc12`, with 26.6%; and `COc1ccccc1-c1cc(/C=C2\C(=O)Nc3ncc(Br)cc32)cc(Br)c1O`, with 7.04%.
Take `CN(C)CCNC(=O)Nc1ccc(N(C)c2ccnc(Nc3ccc(CS(C)(=O)=O)cc3)n2)cc1`: the inhibition was 4.59%.
As for `CS(=O)(=O)CCNCc1ccc(-c2ccc3ncnc(Nc4ccc(OCc5ccccc5)cc4)c3c2)o1`, the inhibition is 4.75%.
In the case of `COC(=O)Nc1nc2cc(Oc3ccc(NC(=O)Nc4ccccc4)cc3)ccc2[nH]1`, the inhibition came to 5.64%.
Take `O=C(O[C@H]1CN[C@H](C#Cc2cc3ncnc(Nc4ccc(OCc5cccc(F)c5)c(Cl)c4)c3s2)C1)N1CCOCC1`: the inhibition was found to be 7.76%.

(Values after ChEMBL document CHEMBL1961873, “Compounds: GSK PKIS; Assays: Nanosyn kinase panel” (2012).)
